The list is not random: actives were taken first. Their share in the collection is about 5.6%.
Gal4-VP16 FLuc = inhibits Gal4-VP16 luciferase reporter, ROR gamma counter-screen; Drosophila S2 Gal4-VP16 UAS-luciferase, luminescence, 20 h; Potency, µM (doses to about 53.6 µM), inactives show at the top dose activity, negative = inhibition, hits mostly inhibitors; actives 3.5% (n = 310,000); AID 2546;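 note: Gal4-VP16 expression switched on by copper sulfate through the metallothionein promoter; potency is the fitted concentration of half-maximal effect; nearly all actives have a fitted effect of over 50% in size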
CtBP-E1A inh = CtBP/E1A binding inhibition. AlphaScreen GST-E1A/His-CtBP binding, 1536-well; stronger effect = lower value. activity change, % (no concentration beside the values). actives 0.49% (n = 340,000). AID 651724; in the data active = activity change below about -65%; inconclusive = mostly about -30% to -63%
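Steps: dispense buffer (Tris pH 8.0, NaCl 300 mM, TCEP 1 mM, BSA, Tween 20); add 5X protein mix (GST-E1A, His-CtBP, 125 nM each); pin 23 nL compound; 2 h at 37 °C, dark; add 5X beads (50 ug/mL); 1 h; read.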
Six1-Eya2 blk = Six1/Eya2 interaction inhibition; AlphaScreen GST-Six1/His-Eya2 binding, biochemical; stronger effect = lower value; activity change, % (test concentration not listed); actives 0.56% (n = 360,000); AID 651725; in the data active = activity change below about -65%; inconclusive = mostly about -30% to -63%
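Compounds are tested against tagged Six1 and Eya2 proteins bridged by glutathione donor and nickel acceptor beads; after a one-hour incubation at 37 °C without light, AlphaScreen emission is recorded.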
PKM2 act = PKM2 (human) enzyme activation; P14618; purified PKM2, Kinase-Glo ATP luminescence, activation; response scale: 0% is enzyme alone, no compound; Potency, µM (top dose mostly 57.5 µM), inactives show top-dose activation, usual class: activators; actives 0.34% (n = 260,000); AID 1631; note: potency is the fitted concentration of half-maximal effect; nearly all actives have a fitted effect of over 55% in size
Target sequence (P14618 whole entry, looked up): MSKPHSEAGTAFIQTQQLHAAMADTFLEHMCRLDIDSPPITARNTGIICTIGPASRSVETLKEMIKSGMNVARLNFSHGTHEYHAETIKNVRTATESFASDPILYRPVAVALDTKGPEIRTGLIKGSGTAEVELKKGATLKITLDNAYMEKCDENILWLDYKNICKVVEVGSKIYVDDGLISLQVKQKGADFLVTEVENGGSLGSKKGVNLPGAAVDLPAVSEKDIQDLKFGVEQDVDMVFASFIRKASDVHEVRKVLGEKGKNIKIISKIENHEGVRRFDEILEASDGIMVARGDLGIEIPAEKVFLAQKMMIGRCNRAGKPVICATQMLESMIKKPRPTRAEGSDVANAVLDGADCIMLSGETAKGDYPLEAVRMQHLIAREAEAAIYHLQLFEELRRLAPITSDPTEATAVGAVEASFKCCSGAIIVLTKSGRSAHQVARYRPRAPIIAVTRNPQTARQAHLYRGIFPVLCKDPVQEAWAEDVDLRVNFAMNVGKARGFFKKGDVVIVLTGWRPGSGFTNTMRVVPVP
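Purified hPK-M2 (>95%) run at intermediate activity with 0.1 mM ADP and 0.5 mM PEP in 50 mM imidazole pH 7.2, KCl, MgCl2; 1 h room temperature. ATP formed read by Kinase-Glo luminescence; normalized to uninhibited and no-enzyme controls.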
RORgamma inh = inhibitors of mouse ROR gamma transcriptional activity; Drosophila S2 Gal4-RORgamma UAS-luciferase reporter, 20 h; Potency, µM (series often up to 53.6 µM), for inactives: at the highest dose activity change, negative = inhibition, most hits filed as inhibitors; actives 5.4% (n = 310,000); AID 2551; note: potency is the fitted concentration of half-maximal effect; nearly all actives have a fitted effect of over 60% in size
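Compounds are pin-transferred onto Drosophila Schneider cells expressing a copper-inducible Gal4–ROR gamma transactivation domain fusion. After 1 hr, copper sulfate is added to 700 uM final; luciferase is read 20 hr later.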
* = called active by the depositor; [ ] = remark or other dose. Unless noted, calls come from the whole dose curve; as a rule, active = well fitted curve in the direction sought with a large enough effect; inconclusive = small, poorly fitted or top-dose-only effect, or another doubt; inactive = no such curve, though single readings can be large; an effect the other way counts as inactive or inconclusive. % is set by controls: 0 for no effect and ±100 for the full control effect.

What do the screens show for `COC(=O)COn1c(-n2nc(C)cc2C)nc2ccccc2c1=O`?
Gal4-VP16 FLuc: 8.91µM*; CtBP-E1A inh: 3.2; Six1-Eya2 blk: -0.2; PKM2 act: -8.9%; RORgamma inh: 3.98µM*

How did C=C(C)COc1ccc(-c2[nH]ncc2-c2ccc(OC)cc2)c(O)c1 do in these assays?
Gal4-VP16 FLuc: inconclusive; CtBP-E1A inh: -4.6; Six1-Eya2 blk: -14.7; PKM2 act: -7.4%; RORgamma inh: 11.2µM*

How did COc1ccc(O)c(/C=N\NC(=O)CCn2nnc3ccccc32)c1 do in these assays?
Gal4-VP16 FLuc: 2.82µM*; CtBP-E1A inh: inconclusive; Six1-Eya2 blk: inconclusive; PKM2 act: -0.1%; RORgamma inh: 8.91µM*

How did COc1cccc(C(=O)COC(=O)CCC(=O)NC2CCCCC2)c1 do in these assays?
Gal4-VP16 FLuc: -5.7%; Six1-Eya2 blk: 3.7; PKM2 act: -3.0%; RORgamma inh: 5.0%

How did Cc1ccc(S(=O)(=O)ON2C(=O)c3cccc4cccc(c34)C2=O)cc1 do in these assays?
Gal4-VP16 FLuc: 6.8%; Six1-Eya2 blk: inconclusive; PKM2 act: -2.4%; RORgamma inh: inconclusive

Results for COc1ccc(F)cc1C(=O)C1CCCN(C(=O)C2=C(C)OCCO2)C1 (stereo not drawn) ?
Gal4-VP16 FLuc: -1.6%; CtBP-E1A inh: -7.3; Six1-Eya2 blk: 7.3; PKM2 act: -2.9%; RORgamma inh: inconclusive

What do the screens show for `CC(C)CC(N)c1csc(Nc2ccc(C(F)(F)F)cn2)n1` (stereo not drawn)?
CtBP-E1A inh: inconclusive; Six1-Eya2 blk: -5.1

Results for CC1=C(c2ccc(NN=C(C#N)C#N)cc2)NNC(=O)C1 ?
Gal4-VP16 FLuc: inconclusive; RORgamma inh: 22.4µM*

What do the screens show for `Nc1c(C(=O)Nc2ccccc2)sc2nc(-c3cccnc3)ccc12`?
Gal4-VP16 FLuc: 2.8%; PKM2 act: 11.2µM*; RORgamma inh: -4.0%

Results for COc1cc(NCCC(=O)c2cccs2)c(OC)cc1Cl ?
Gal4-VP16 FLuc: -21.3%; CtBP-E1A inh: -1.1; Six1-Eya2 blk: inconclusive; PKM2 act: 0.3%; RORgamma inh: -18.2%

How did Cc1cc2nc(CCN(Cc3cccnc3)C(=S)Nc3ccccc3)[nH]c2cc1C do in these assays?
Gal4-VP16 FLuc: -28.5%; CtBP-E1A inh: 8.7; Six1-Eya2 blk: -10.2; PKM2 act: -3.5%; RORgamma inh: 14.1µM*

Results for CCN(/N=C/c1cccs1)c1cc(=O)n(C)c(=O)[nH]1 ?
Gal4-VP16 FLuc: 3.9%; CtBP-E1A inh: -6.4; Six1-Eya2 blk: -15.6; PKM2 act: 22.4µM*; RORgamma inh: 36.5%

How did FC(F)Oc1ccc(-c2csc(NNC3=NCCCCC3)n2)cc1 do in these assays?
Gal4-VP16 FLuc: 4.1%; Six1-Eya2 blk: -8.8; PKM2 act: -2.7%; RORgamma inh: inconclusive

Results for Cc1cccc(NC(=S)N/N=C/C(C)c2ccccc2)c1C (stereo not drawn) ?
Gal4-VP16 FLuc: 7.94µM*; CtBP-E1A inh: 6.9; Six1-Eya2 blk: -3.4; PKM2 act: 0.5%; RORgamma inh: 1.26µM*

Results for COc1ccccc1C1CCCN1Cc1nc(-c2ccc(C)s2)oc1C (stereo not drawn) ?
Gal4-VP16 FLuc: -5.8%; CtBP-E1A inh: -3.7; Six1-Eya2 blk: -6.3; PKM2 act: -9.1%; RORgamma inh: inconclusive

Results for O=S(=O)(c1c(Cl)cc(Br)cc1Cl)N1CCN(C(=S)NC2CC2)CC1 ?
CtBP-E1A inh: -26.6; Six1-Eya2 blk: -14.2

What do the screens show for `CCn1cc(C2=NC(C(C)C)CO2)c2ccccc21` (stereo not drawn)?
Gal4-VP16 FLuc: inconclusive; CtBP-E1A inh: 8.1; Six1-Eya2 blk: 7.1; PKM2 act: 2.1%; RORgamma inh: 10µM*

How did C[C@]12CCC3c4ccc(OCC(=O)O)cc4CCC3C1CCC2=O (stereo partly drawn) do in these assays?
Gal4-VP16 FLuc: -0.8%; Six1-Eya2 blk: 6.1; PKM2 act: -3.6%; RORgamma inh: -1.4%

Source: PubChem BioAssay (National Center for Advancing Translational Sciences (NCATS))
